Among the test systems are T-47D breast; BT-549 breast; MDA-MB-435 melanoma; SW-620 colon; MCF7 breast; HCT-116 colon; HCC-2998 colon; KM12 colon.
What all share (test): NCI-60 one-dose screen, 48 h (100 = growth as untreated, 0 = no growth, -100 = all killed)

Several values for one entry are separate records, joined by “and”; a condition that tells them apart may be missing. Equal values may be shown once. About 83,000 compounds went through this panel and 20% of them were active in at least one assay; those are over-represented in the sample as a whole.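 Activity criterion: percent growth below 10, measured after cells in 96-well plates were exposed to a single compound concentration for 48 hours.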 Activity calls are given as the source filed them.

Turning to `CN(Cc1cnc2nc(N)nc(N)c2n1)c1ccc(C(=O)N[C@@H](CCC(=O)O)C(=O)O)cc1`, the growth with T-47D breast (2.5 µM) was 55.6% (inactive); in the experiment on T-47D breast (10 µM) it was 46.2% (inactive); with BT-549 breast (2.5 µM), 40.9% (inactive); in the experiment on BT-549 breast (10 µM) it was 46.9% (inactive); in the experiment with MDA-MB-435 melanoma (2.5 µM), 25.7% (inactive); in the experiment on MDA-MB-435 melanoma (10 µM), 27.2% (inactive). Moreover, the growth was 41.9% (inactive) in the experiment on SW-620 colon (2.5 µM); 35.6% (inactive) with SW-620 colon (10 µM); 24.4% (inactive) in the experiment with MCF7 breast (2.5 µM); 17.2% (inactive) in the experiment on MCF7 breast (10 µM); 18.5% (inactive) in the experiment with HCT-116 colon (2.5 µM); 22.7% (inactive) in the experiment with HCT-116 colon (10 µM). Also, the growth in the experiment on HCC-2998 colon (2.5 µM) is 8.58% (active); with HCC-2998 colon (10 µM) it was 106% (inactive); in the experiment with KM12 colon (2.5 µM), 30.6% (inactive); with KM12 colon (10 µM) it was 31.9% (inactive).

In the case of `COc1ccc2sc3cccc(NCCN(C)C)c3c(=O)c2c1`, the growth in the experiment with T-47D breast (10 µM) is 70.7% (inactive) and -34.7% (active); with BT-549 breast (10 µM) it was 80.1% (inactive) and 29.6% (inactive); in the experiment on MDA-MB-435 melanoma (10 µM), 31.3% (inactive) and -86.9% (active); with SW-620 colon (10 µM), 24.5% (inactive) and -79% (active); with MCF7 breast (10 µM) it was 30.5% (inactive) and -72.8% (active); with HCT-116 colon (10 µM), 18.5% (inactive) and -76.2% (active). Moreover, the growth was 28.1% (inactive) and -83% (active) in the experiment with HCC-2998 colon (10 µM); 38.3% (inactive) and -7.99% (active) with KM12 colon (10 µM).

On to `CC/C(=C(\c1ccccc1)c1ccc(OCCN(C)C)cc1)c1ccccc1`, for which the growth in the experiment with T-47D breast (12.5 µM) was -18.5% (active); in the experiment with BT-549 breast (10 µM), 69.8% (inactive); with BT-549 breast (12.5 µM), -96% (active); in the experiment on MDA-MB-435 melanoma (10 µM), 37.8% (inactive); in the experiment on MDA-MB-435 melanoma (12.5 µM), -87.2% (active); in the experiment with SW-620 colon (10 µM), 4.89% (active). The growth is -50.4% (active) with SW-620 colon (12.5 µM); -10.3% (active) in the experiment with MCF7 breast (10 µM); -61.6% (active) in the experiment with MCF7 breast (12.5 µM); 26.2% (inactive) in the experiment with HCT-116 colon (10 µM); -98.1% (active) in the experiment on HCT-116 colon (12.5 µM); 16.3% (inactive) in the experiment with HCC-2998 colon (10 µM). The growth with HCC-2998 colon (12.5 µM) was -96.2% (active); in the experiment on KM12 colon (10 µM), 25% (inactive); in the experiment on KM12 colon (12.5 µM), -74.4% (active).

Regarding `CC[C@@]1(O)C(=O)OCc2c1cc1n(c2=O)Cc2cc3c(CN(C)C)c(O)ccc3nc2-1`, the growth was 9.96% (active) and 8.7% (active) with T-47D breast (10 µM); -1.81% (active) and -14.9% (active) in the experiment on BT-549 breast (10 µM); -44.2% (active) and -55% (active) with MDA-MB-435 melanoma (10 µM); 9.23% (active) and 7.32% (active) with SW-620 colon (10 µM); 1.58% (active) and 5.19% (active) in the experiment with MCF7 breast (10 µM); 0.82% (active) and -14.2% (active) in the experiment with HCT-116 colon (10 µM). The growth was -14.2% (active) and -26.3% (active) in the experiment on HCC-2998 colon (10 µM); 6.1% (active) and -42.5% (active) in the experiment with KM12 colon (10 µM).

For the origin of these results see PubChem BioAssay (NCI).
